The source of these data is paper PMC11062922 (Nature Chemical Biology, 2023).

Common to all, as to set-up: species or system human, MV4-11 + K-562 + COLO205 + SK-N-BE2 + OVCAR-8
One test relates to CSNK1G1. Conditions: read-out: apparent Kd, n = 1.
In the next test the test system is MAP2K5. Conditions: read-out: apparent Kd, n = 1.
A further test deals with SYK. The settings on record: read-out: apparent Kd, n = 1.
For the next test, the system named is AKT1. Conditions: read-out: apparent Kd, n = 1.
In another test the test system is MAPK11. Conditions: read-out: apparent Kd, n = 1.
Another test has as its system PIM1. The settings on record: read-out: apparent Kd, n = 1.
Another test concerns PRKCI. The settings on record: read-out: apparent Kd, n = 1.
For the next test, the system named is TAOK1. Conditions: read-out: apparent Kd, n = 1.
In a further test the test system is COX5A. The settings on record: read-out: apparent Kd, n = 1.
A further test has as its system MERTK. The settings on record: read-out: apparent Kd, compound concentrations: 100 nM and 1000 nM (sheet 'Samples'), n = 1.
For the next test, the system named is NTRK1. The settings on record: read-out: apparent Kd, n = 1.
For a further test, the system named is IRAK1. Conditions: read-out: apparent Kd; compound concentrations:100 nM and 1000 nM (sheet 'Samples'); n = 1.
For another test, the system named is TBK1. The settings on record: read-out: apparent Kd; compound concentrations:100 nM and 1000 nM (sheet 'Samples'); n = 1.
A further test concerns PRKX;PRKY. The settings on record: read-out: apparent Kd, n = 1.
The next test relates to NQO1. The settings on record: read-out: apparent Kd; compound concentrations:100 nM and 1000 nM (sheet 'Samples'); n = 1.
The subject of a further test is ERN1. The settings on record: read-out: apparent Kd, n = 1.
In another test the test system is PRKDC. Conditions: read-out: apparent Kd; compound concentrations: 100 nM and 1000 nM (sheet 'Samples'), CATDS: 3.7580559894827101E-2; n = 1.
The mark [1] stands for this setting: compound concentrations:100 nM and 1000 nM (sheet 'Samples').

Like-named read-outs stand apart in the source and are kept apart here.

In the case of `O=C(O)C(F)(F)F.O=c1[nH]ccc2nc(N[C@@H]3CCNC3)nc(Nc3ccc4c(c3)S(=O)(=O)CC4)c12` [GSK2181306A], the potency estimated from few doses is 1380 nM in the test with CSNK1G1 (compound concentrations: 100 nM and 1000 nM (sheet 'Samples'), CATDS: 8.6672996654843307E-3); 509 nM with MAP2K5 (compound concentrations: 100 nM and 1000 nM (sheet 'Samples'), CATDS: 1.2089918500056101E-2); 1320 nM in the test with SYK (compound concentrations: 100 nM and 1000 nM (sheet 'Samples'), CATDS: 8.7741915408421998E-3).

Turning to `CCn1c(-c2cccnc2O)nc2cnccc21` [SB-736715], the potency estimated from few doses in the test on AKT1 (compound concentrations: 100 nM and 1000 nM (sheet 'Samples'), CATDS: 1.3570938887082299E-2) was 1610 nM; with CSNK1G1 (compound concentrations: 100 nM and 1000 nM (sheet 'Samples'), CATDS: 1.6371117072737501E-2), 1080 nM; in the test with MAPK11 (compound concentrations: 100 nM and 1000 nM (sheet 'Samples'), CATDS: 1.30714391114645E-2), 1760 nM; in the test on PIM1 (compound concentrations: 100 nM and 1000 nM (sheet 'Samples'), CATDS: 1.79844140695006E-2), 909 nM; with PRKCI (compound concentrations: 100 nM and 1000 nM (sheet 'Samples'), CATDS: 1.2421041550088101E-2), 2000 nM; with SYK (compound concentrations: 100 nM and 1000 nM (sheet 'Samples'), CATDS: 1.27185371688364E-2) it was 1880 nM.

As to `NC(=O)c1cc(-c2ccccc2)cc2c(C3CCNCC3)c[nH]c12` [GSK301362A], in the test on TAOK1 (setting [1]), the potency estimated from few doses is 1500 nM.

Regarding `O=C(O)C(F)(F)F.O=C(O)C(F)(F)F.O=c1[nH]ccc2nc(N[C@@H]3CCCNC3)nc(Nc3ccc(S(=O)(=O)N4CCOCC4)cc3)c12.O=c1[nH]ccc2nc(N[C@@H]3CCCNC3)nc(Nc3ccc(S(=O)(=O)N4CCOCC4)cc3)c12` [GSK2177277A], the potency estimated from few doses in the test with COX5A (compound concentrations: 100 nM and 1000 nM (sheet 'Samples'), CATDS: 6.6138643227552996E-3) was 1310 nM; in the test with CSNK1G1 (compound concentrations: 100 nM and 1000 nM (sheet 'Samples'), CATDS: 7.1909422101758503E-3), 882 nM; with MAP2K5 (compound concentrations: 100 nM and 1000 nM (sheet 'Samples'), CATDS: 1.4569473169207601E-2) it was 103 nM; with MERTK (CATDS: 1.1592861489919001E-2), 181 nM; with TAOK1 (compound concentrations: 100 nM and 1000 nM (sheet 'Samples'), CATDS: 1.8448588679872001E-2), 61.9 nM.

`COc1cc[nH]c1/C=C1\C(=O)Nc2ccc(F)c(C#CC3(O)CCNCC3)c21.Cl` [RO0282986-001]: the potency estimated from few doses with NTRK1 (compound concentrations: 100 nM and 1000 nM (sheet 'Samples'), CATDS: 9.7350807133640294E-3) was 1470 nM.

`Cc1cc(-c2ccnc(Nc3cccc(C#N)c3)n2)cc(C)c1O` [GSK1440913A]: the potency estimated from few doses with COX5A (compound concentrations: 100 nM and 1000 nM (sheet 'Samples'), CATDS: 8.0504484678198804E-2) was 1300 nM.

On to `CC(C)Oc1ccc2c(-c3ccnc(Nc4ccc(N5CCN(C)CC5)cc4)n3)cnn2n1` [GW696155X], for which the potency estimated from few doses in the test on IRAK1 is 769 nM; with TAOK1 (setting [1]), 1580 nM; with TBK1, 621 nM.

For the molecule `Cl.Cl.NC(CNC(=O)c1cc(Br)c(-c2ccnc3[nH]ccc23)s1)c1ccccc1.NC(CNC(=O)c1cc(Br)c(-c2ccnc3[nH]ccc23)s1)c1ccccc1` (centres unmarked) [GSK1322949A], the potency estimated from few doses in the test on NTRK1 (compound concentrations: 100 nM and 1000 nM (sheet 'Samples'), CATDS: 2.41440168152992E-2) is 2140 nM; in the test on PRKCI (compound concentrations: 100 nM and 1000 nM (sheet 'Samples'), CATDS: 2.43099453780894E-2) it was 2100 nM.

Consider `CCn1c(-c2nonc2N)nc2c(C#CC(C)(C)O)nc(O[C@@H](CN)c3ccccc3)cc21.O=C(O)C(F)(F)F` [GSK1007102B], for which the potency estimated from few doses in the test on AKT1 (setting [1]) was 1120 nM; in the test with PRKX;PRKY (setting [1]) it was 83.5 nM.

Take `CC(C)Nc1cc(-c2ccc3c(N)n[nH]c3c2)nc(N)n1` [GSK2221681A]: the potency estimated from few doses in the test with PRKX;PRKY (setting [1]) is 1270 nM.

For `O=C(O)C(F)(F)F.O=c1[nH]ccc2nc(N[C@@H]3CCNC3)nc(Nc3cc(Cl)cc(Cl)c3)c12` [GSK2188764A], in the test on MAP2K5 (setting [1]), the potency estimated from few doses was 207 nM.

On to `Cc1cccc(Nc2nc(N[C@H]3CCNC3)ncc2C(N)=O)c1.Cl` [GSK2197149A], for which, in the test with MAP2K5 (setting [1]), the potency estimated from few doses was 1170 nM.

Take `CS(=O)(=O)CCn1c(=O)c(Oc2ccc(F)cc2F)cc2cnc(NC3CCOCC3)nc21` [RO5027956-000]: in the test on MAPK11 (setting [1]), the potency estimated from few doses is 1730 nM.

On to `CNc1cc(-c2ccc3c(N)n[nH]c3c2)nc(N)n1` [GSK2224810A], for which the potency estimated from few doses in the test with CSNK1G1 (setting [1]) is 2200 nM; in the test with NQO1, 1440 nM.

With `Cc1ccccc1C1=C(c2cn(C)c3ccccc23)C(=O)NC1=O` [RO0317612-000], in the test on COX5A (compound concentrations: 100 nM and 1000 nM (sheet 'Samples'), CATDS: 0.16821535460753201), the potency estimated from few doses was 767 nM.

With `CNCc1ccc(-c2cc(-c3nc(-c4ccc(S(=O)(=O)C(C)C)cc4)cnc3N)on2)cc1` [VE-822], the potency estimated from few doses in the test with NQO1 is 1090 nM.

On to `Cc1ccccc1-n1ncc(C(=O)c2ccccc2)c1N` [RO1151248-000], for which the potency estimated from few doses in the test on MAPK11 (compound concentrations: 100 nM and 1000 nM (sheet 'Samples'), CATDS: 3.0870042087065699E-2) is 552 nM.

Consider `CCN(CC)Cc1ccc(Nc2nccc(-c3cnn4ncccc34)n2)cc1` [GW780056X], for which the potency estimated from few doses in the test on NTRK1 (compound concentrations: 100 nM and 1000 nM (sheet 'Samples'), CATDS: 2.09044703121741E-2) is 1140 nM.

For `COc1cc[nH]c1/C=C1\C(=O)Nc2ccc([N+](=O)[O-])c(N3CC[C@@H](O)C3)c21` [RO0504985-000], the potency estimated from few doses in the test with NTRK1 (compound concentrations: 100 nM and 1000 nM (sheet 'Samples'), CATDS: 3.6845933962960403E-2) is 886 nM.

As to `O=C1N=C(NCCc2ccccc2Cl)S/C1=C\c1ccc2ncccc2c1` [RO4498484-000], in the test on PRKX;PRKY (compound concentrations: 100 nM and 1000 nM (sheet 'Samples'), CATDS: 5.9384973682941697E-2), the potency estimated from few doses was 1830 nM.

Turning to `Cc1occc1-c1nc(N)c(OC[C@@H](N)Cc2c[nH]c3ccccc23)cc1-c1cc2c(C)n[nH]c2cn1` [GSK1660450B], the potency estimated from few doses is 824 nM with COX5A (setting [1]), 1340 nM with CSNK1G1 (setting [1]), 92.7 nM with PIM1 (setting [1]) and 12 nM in the test with TAOK1 (setting [1]).

Take `COc1cccc(C2=C(c3c(C)n(C)c4ccccc34)C(=O)NC2=O)c1` [RO3300167-000]: the potency estimated from few doses with ERN1 (compound concentrations: 100 nM and 1000 nM (sheet 'Samples'), CATDS: 7.9309280446682603E-2) is 1540 nM.

Turning to `Nc1nc(-c2ccc3c(N)n[nH]c3c2)cc(N2CCCC(NC(=O)c3ccccc3)C2)n1` (centres unmarked) [GSK2286775B], the potency estimated from few doses is 1370 nM in the test with NQO1 and 342 nM in the test on TBK1.

Turning to `Cn1cc(C2=C(c3c(S(C)=O)n(C)c4ccccc34)C(=O)NC2=O)c2ccccc21` (centres unmarked) [RO0317379-000], the potency estimated from few doses in the test with MERTK (CATDS: 0.152685994301652) is 590 nM.

Consider `COc1cc[nH]c1/C=C1\C(=O)Nc2ccc(F)c(C#C[C@@H](O)[C@@H](N)[C@@H](C)O)c21` [RO0283120-000], for which the potency estimated from few doses in the test on NTRK1 (setting [1]) is 1430 nM.

Turning to `CCn1c(-c2nonc2N)nc2cncc(C(=O)N3CC[C@H](N)C3)c21.Cl` [SB-772077-B], the potency estimated from few doses in the test on PIM1 (setting [1]) was 30.8 nM; with PRKCI (setting [1]), 606 nM.

Consider `Nc1nccc(-c2ccc3c(N)n[nH]c3c2)n1` [GSK1034945A], for which the potency estimated from few doses with PRKCI (setting [1]) was 1240 nM.

For `CCC(CC)(CC)n1cnc2c(N)ncnc21` [SKF-97620], the potency estimated from few doses with PRKDC was 583 nM.

Consider `CCn1c(-c2nonc2N)nc2cncc(Br)c21` [SB-738004], for which the potency estimated from few doses in the test on PRKCI (setting [1]) was 483 nM.

Regarding `CN[C@H](C#Cc1c(F)ccc2c1/C(=C/c1[nH]ccc1OC)C(=O)N2)CO.Cl` [RO0283049-001], in the test on NTRK1 (compound concentrations: 100 nM and 1000 nM (sheet 'Samples'), CATDS: 2.3877325037377599E-2), the potency estimated from few doses was 949 nM.

For the molecule `Cc1cc(NC(=O)c2cccc(NC(=O)/C=C/CN(C)C)c2)ccc1Nc1nccc(-c2cccnc2)n1` [JNK-IN-7], the potency estimated from few doses with IRAK1 was 111 nM.

For `CN(C)C(=O)/C(C#N)=C/c1ccc(-c2nc3cnc4[nH]ccc4c3n2C2CCCCC2)o1` [FM-381], the potency estimated from few doses in the test with COX5A (setting [1]) is 756 nM.

Turning to `O=C(Nc1n[nH]c2nc(-c3ccccc3O)ccc12)C1CC1` [SB-711880], the potency estimated from few doses with ERN1 (setting [1]) is 1700 nM; with SYK (setting [1]), 1760 nM.

As for `Nc1nc(-c2ccc3c(N)n[nH]c3c2)cc(N2CCCCC2)n1` [GSK2228768A], the potency estimated from few doses in the test on COX5A (setting [1]) is 1060 nM.
